We go through 40 molecules from PubChem BioAssay (EPA / NIEHS).

The source made the active and inactive calls. The calls were made as follows: active = hit-call score of the fitted dose curve at least 0.9, where 1 is the maximum; inactive = score below 0.9.

Chain of Tumor necrosis factor (Homo sapiens) (P01375 whole entry, looked up): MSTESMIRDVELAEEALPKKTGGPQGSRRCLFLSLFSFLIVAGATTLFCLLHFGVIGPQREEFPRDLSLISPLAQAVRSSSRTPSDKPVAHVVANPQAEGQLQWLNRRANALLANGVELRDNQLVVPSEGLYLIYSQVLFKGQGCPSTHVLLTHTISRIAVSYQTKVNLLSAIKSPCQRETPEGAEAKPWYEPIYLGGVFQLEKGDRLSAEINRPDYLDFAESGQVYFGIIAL

Read-out in this assay: Tumor necrosis factor (Homo sapiens) (UniProt P01375)
Description: BSK_BT_xTNFa: BioMAP Diversity Plus: BT Assay for Tumor necrosis factor alpha (TNF-alpha) Biomarker Activity (AID 2284230). The note with it: primary human B cells with PBMC. The protocol: BSK_BT is a cell-based, multiplexed-readout assay that uses B cell and peripheral blood mononuclear cells, a human vascular primary cell co-culture, with measurements taken at 24 hours after chemical dosing in a microplate: 96-well plate.BSK_BT_xTNFa is an assay component of the BSK_BT assay. It measures secreted TNF-alpha related to regulation of gene expression using LumineX xMAP technology.Data from the assay component BSK_BT_xTNFa was analyzed at the endpoint, BSK_BT_xTNFa, in the positive analysis fitting direction relative to DMSO as the negative control and baseline of activity. Using a type of cytokine quantitation reporter, gain or loss-of-signal activity can be used to understand protein changes. To generalize the intended target to other relatable targets, this assay endpoint is annotated to the 'cytokine' intended target family, where the subfamily is 'inflammatory factor'.
The levels of cell surface (or secreted, indicated by the prefix "s") biomarker endpoints were measured by ELISA. Overt cytotoxicity to cells in confluent adherent cultures (all systems other than the BT system) was assessed by measuring total protein levels using sulforhodamine B (SRB) staining in parallel cultures at the time of biomarker measurements, indicated as SRB endpoints. For proliferation assays for adherent cell types, individual cell types are cultured at sub-confluence and relative cell numbers quantified by SRB staining at time points optimized for each system (48 h: 3C and CASM3C systems; 72 h: BT and HDF3CGF systems; 96 h: SAg system). SRB was performed by staining cells with 0.1% SRB after fixation with 10% TCA and reading wells at 560 nm.Viability and proliferation of PBMC (T cells) was quantified by Alamar Blue reduction for the SAg and BT systems. For PBMC viability (referred to as PBMC Cytotoxicity within the assay endpoint names), cells were plated (75,000/well in a 96-well plate) and then chemical samples added for 1 h before addition of activators, SEB and TSST-1 (20 ng/mL final concentration each). Cells were incubated for 90 h. Then, Alamar Blue (20 uL/well) (Invitrogen, Cat DAL1100) was added for 6 h, and the plates were read with a fluorescence microplate reader at 546/580 nm (excitation/emission). For PBMC proliferation, cells were plated and activated as above but incubated for only 16 h prior to addition of Alamar Blue. Plates were read after 6 h.
Consider `COCC(=O)N(c1c(C)cccc1C)[C@H](C)C(=O)OC`, for which the result was inactive. Same read-out and setting: the result for `CCOP(=O)(OCC)SCCSCC` reads “inactive”. `CCCCN(CCCC)C(=S)[S-].CCCCN(CCCC)C(=S)[S-].[Ni+2]`: the outcome was inactive. As to `CC(C)N(C(=O)CCl)c1ccccc1`, the AC50 was 12 µM (active). Consider `O=C1C=CC(=O)c2ccccc21`, for which the AC50 was 0.812 µM (active). For the molecule `CCOP(=S)(OCC)OP(=S)(OCC)OCC`, the result was inactive. With `CCOC(=O)CC(=O)CCl`, the AC50 is 23.4 µM (active).

Take `C[C@]12CC[C@@H](O)C[C@@H]1CC[C@@H]1[C@@H]2CC[C@]2(C)C(=O)CC[C@@H]12`: the result was inactive.

As for `Oc1ccc(Cc2ccc(O)cc2)cc1`, the result was inactive. Consider `O=[N+]([O-])c1cccc2ccccc12`, for which the result was inactive. In the case of `CCOC(=O)C(SP(=S)(OC)OC)c1ccccc1` (stereo not given), the result was inactive. Regarding `CC(C)(C)c1cc([N+](=O)[O-])cc(C(C)(C)C)c1O`, the AC50 is 14.8 µM (active). Regarding `Cc1cccc(OP(=O)(Oc2cccc(C)c2)Oc2cccc(C)c2)c1`, the result was inactive.

For `NC(=O)CCl`, the outcome was inactive. Same read-out and setting: as for `Nc1c(Oc2ccccc2)cc(O)c2c1C(=O)c1ccccc1C2=O`, the entry is “inactive”. Consider `Cc1ccc(OP(=O)(Oc2ccc(C)cc2C)Oc2ccc(C)cc2C)c(C)c1`, for which the half-maximal activity concentration (AC50) is 20 µM (active). Consider `Cc1cc(Cl)ccc1N`, for which the result was inactive. Consider `N#CCCC(Br)(C#N)CBr` (stereo not given), for which the AC50 was 11.1 µM (active). As for `OC(Cc1ccccc1Cl)(Cn1cncn1)C1(Cl)CC1` (stereo not given), the result was inactive. Still for that read-out and setting: the result for `Cc1cc(Cl)ccc1OC(C)C(=O)O` (stereo not given) reads “inactive”; that for `Oc1c(Br)cc(Br)cc1Br`, “inactive”.

Turning to `Cc1ccccc1OP(=O)(Oc1ccccc1C)Oc1ccccc1C`, the AC50 is 31 µM (active). Turning to `O=C(CCl)NCO`, the result was inactive. Still for that read-out and setting: the result for `C#CCOC(=O)/C=C(C)/C=C/CC(C)CCCC(C)C` (stereo not given) reads “inactive”.

In the case of `c1ccc2sc(SNC3CCCCC3)nc2c1`, the half-maximal activity concentration (AC50) is 37.6 µM (active). Consider `CCCCCCCCCCCCN(C)C`, for which the outcome was inactive. Turning to `CCOP(=O)(OCC)OC(=CCl)c1ccc(Cl)cc1Cl`, the outcome was inactive. Still for that read-out and setting: the result for `O=c1oc2ccccc2c(O)c1C(CC(O)c1ccc(-c2ccc(Br)cc2)cc1)c1ccccc1` (stereo not given) reads “inactive”.

As for `CC(C)(COCC1CO1)COCC1CO1` (stereo not given), the outcome was inactive.

On to `CC1(C)[C@H](C(=O)O[C@H](C#N)c2cccc(Oc3ccccc3)c2)[C@@H]1/C=C(\Cl)C(F)(F)F`, for which the result was inactive.

`CCOC(=O)CCN(SN(C)C(=O)Oc1cccc2c1OC(C)(C)C2)C(C)C`: the concentration at half-maximal activity (AC50) was 36.7 µM (active). On to `CC(C)=CC1C(C(=O)OCc2cccc(Oc3ccccc3)c2)C1(C)C` (stereo not given), for which the half-maximal activity concentration (AC50) is 20 µM (active). As for `C=CC(Cl)CCl` (stereo not given), the outcome was inactive. Same read-out and setting: as for `CC(C=O)Cc1ccc2c(c1)OCO2` (stereo not given), the entry is “inactive”. For `O=C(O)COc1cc(Cl)c(Cl)cc1Cl`, the outcome was inactive. Still for that read-out and setting: as for `O=S(=O)(c1ccc(Cl)cc1)c1cc(Cl)c(Cl)cc1Cl`, the entry is “inactive”. Consider `[Cl][Sn]([c]1ccccc1)([c]1ccccc1)[c]1ccccc1`, for which the AC50 was 0.495 µM (active). Consider `CCOP(=S)(OCC)SCS(=O)(=O)C(C)(C)C`, for which the result was inactive. For `O=[N+]([O-])c1ccc(Nc2ccccc2)cc1`, the result was inactive.

Regarding `Cc1c([N+](=O)[O-])c(C)c([N+](=O)[O-])c(C(C)(C)C)c1[N+](=O)[O-]`, the outcome was inactive.
